Measured values taken from the supplement of paper PMC7411054.
Where a name gives a salt, the structure may show the parent alone.

Tests used:
Settings in all cases: treatment time: 24 h
A549-ACTB-RAB5A [1] = test: lowest phenotypically active concentration; higher = less potent
Method in brief: (§1)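 Phenotypic activity depended on meeting both a deviation and a reproducibility criterion. The fifteen gene-edited A549, HepG2 and WPMY1 reporter lines were treated at 0.3, 1, 3 or 9 µM for 24 h, four wells each, then imaged live with features normalised to solvent control wells. Deviation required ≥3 of 4 wells past the 95th percentile of control Euclidean distances, and reproducibility a median replicate Pearson correlation above the 95th percentile of non-replicates.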

A549-GM130-SQSTM1 [2] = test: as above
Method in brief: as §1

A549-TUBA1B-RELA [3] = test: as above
Method in brief: as §1

WPMY1-ACTB-RAB5A [4] = test: as above
Method in brief: as §1

WPMY1-CANX-COX4 [5] = test: as above
Method in brief: as §1

A549-ACTB-RAB5A [6] = test: phenotypically active (imaging signature differs from DMSO and reproducible) at any of 0.3-9 uM (binary (1 = active, 0 = inactive)); higher = active
Method in brief: as §1

A549-CANX-COX4 = test: as above
Method in brief: as §1

A549-GM130-SQSTM1 [7] = test: as above
Method in brief: as §1

A549-TP53BP1-CLTA = test: as above
Method in brief: as §1

A549-TUBA1B-RELA [8] = test: as above
Method in brief: as §1

HepG2-ACTB-RAB5A = test: as above
Method in brief: as §1

HepG2-CANX-COX4 = test: as above
Method in brief: as §1

HepG2-GM130-SQSTM1 = test: as above
Method in brief: as §1

HepG2-TP53BP1-CLTA = test: as above
Method in brief: as §1

HepG2-TUBA1B-RELA = test: as above
Method in brief: as §1

WPMY1-ACTB-RAB5A [9] = test: as above
Method in brief: as §1

WPMY1-CANX-COX4 [10] = test: as above
Method in brief: as §1

WPMY1-GM130-SQSTM1 = test: as above
Method in brief: as §1

WPMY1-TP53BP1-CLTA = test: as above
Method in brief: as §1

WPMY1-TUBA1B-RELA = test: as above
Method in brief: as §1

SMILES | lowest phenotypically active concentration (A549-ACTB-RAB5A [1]) | lowest phenotypically active concentration (A549-GM130-SQSTM1 [2]) | lowest phenotypically active concentration (A549-TUBA1B-RELA [3]) | lowest phenotypically active concentration (WPMY1-ACTB-RAB5A [4]) | lowest phenotypically active concentration (WPMY1-CANX-COX4 [5]) | phenotypically active (A549-ACTB-RAB5A [6]) | phenotypically active (A549-CANX-COX4) | phenotypically active (A549-GM130-SQSTM1 [7]) | phenotypically active (A549-TP53BP1-CLTA) | phenotypically active (A549-TUBA1B-RELA [8]) | phenotypically active (HepG2-ACTB-RAB5A) | phenotypically active (HepG2-CANX-COX4) | phenotypically active (HepG2-GM130-SQSTM1) | phenotypically active (HepG2-TP53BP1-CLTA) | phenotypically active (HepG2-TUBA1B-RELA) | phenotypically active (WPMY1-ACTB-RAB5A [9]) | phenotypically active (WPMY1-CANX-COX4 [10]) | phenotypically active (WPMY1-GM130-SQSTM1) | phenotypically active (WPMY1-TP53BP1-CLTA) | phenotypically active (WPMY1-TUBA1B-RELA)
O=C(NCCN1CCC(n2c(=O)[nH]c3ccccc32)CC1)c1cc2cc(F)ccc2[nH]1 | 9 µM | 9 µM | 3 µM | 9 µM | 9 µM | 1 (active) | 0 (inactive) | 1 (active) | 0 (inactive) | 1 (active) | 1 (active) | 1 (active) | 1 (active) | 1 (active) | 1 (active) | 1 (active) | 1 (active) | 1 (active) | 1 (active) | 1 (active)
Cc1cc(CS(=O)(=O)c2ccccc2)cc(OCc2ccc(CN3CCC[C@@H]3CO)cc2)c1 [PF 543 hydrochloride] | 9 µM | 9 µM | 9 µM | 9 µM |  | 1 (active) | 0 (inactive) | 1 (active) | 0 (inactive) | 1 (active) | 1 (active) | 0 (inactive) | 1 (active) | 1 (active) | 0 (inactive) | 1 (active) | 0 (inactive) | 0 (inactive) | 0 (inactive) | 0 (inactive)
O=C([C@@H](Cc1cccc(C(F)(F)F)c1)NS(=O)(=O)c1cc(F)c2c(c1)CCNC2)N1CCCC1 [(R)-PFI 2 hydrochloride] | 9 µM | 9 µM | 9 µM |  |  | 1 (active) | 0 (inactive) | 1 (active) | 0 (inactive) | 1 (active) | 0 (inactive) | 0 (inactive) | 0 (inactive) | 0 (inactive) | 0 (inactive) | 0 (inactive) | 0 (inactive) | 0 (inactive) | 0 (inactive) | 0 (inactive)
O=C(Nc1nc2cc(C(F)(F)F)cc(NC3CC3)n2n1)c1cccnc1 | 3 µM | 3 µM | 9 µM | 3 µM | 9 µM | 1 (active) | 0 (inactive) | 1 (active) | 0 (inactive) | 1 (active) | 0 (inactive) | 1 (active) | 0 (inactive) | 1 (active) | 1 (active) | 1 (active) | 1 (active) | 0 (inactive) | 1 (active) | 0 (inactive)
c1ccc(CN(CC2=NCCN2)c2ccccc2)cc1 [antazoline] | 3 µM | 9 µM | 9 µM |  |  | 1 (active) | 0 (inactive) | 1 (active) | 0 (inactive) | 1 (active) | 0 (inactive) | 0 (inactive) | 0 (inactive) | 0 (inactive) | 0 (inactive) | 0 (inactive) | 0 (inactive) | 0 (inactive) | 0 (inactive) | 0 (inactive)
CN(C)CCCN1c2ccccc2CCc2ccc(Cl)cc21 [clomipramine] | 3 µM | 9 µM | 9 µM | 9 µM | 9 µM | 1 (active) | 0 (inactive) | 1 (active) | 0 (inactive) | 1 (active) | 1 (active) | 0 (inactive) | 0 (inactive) | 1 (active) | 1 (active) | 1 (active) | 1 (active) | 1 (active) | 1 (active) | 1 (active)
N#Cc1cccc(-c2c[nH]c3ncnc(N4CCOCC4)c23)c1 | 9 µM | 9 µM | 9 µM | 9 µM | 9 µM | 1 (active) | 0 (inactive) | 1 (active) | 0 (inactive) | 1 (active) | 1 (active) | 1 (active) | 1 (active) | 1 (active) | 1 (active) | 1 (active) | 1 (active) | 0 (inactive) | 1 (active) | 0 (inactive)
CN1CCN(c2ccc(-c3cccc(CN4CCOCC4)c3)cc2NC(=O)c2c[nH]c(=O)cc2C(F)(F)F)CC1 | 9 µM | 9 µM | 9 µM |  | 9 µM | 1 (active) | 0 (inactive) | 1 (active) | 0 (inactive) | 1 (active) | 0 (inactive) | 0 (inactive) | 1 (active) | 1 (active) | 1 (active) | 0 (inactive) | 1 (active) | 1 (active) | 1 (active) | 1 (active)
CN1C(=O)/C(=C2/Nc3ccccc3/C2=N/O)c2ccc(Br)cc21 | ≤ 0.3 µM | ≤ 0.3 µM | ≤ 0.3 µM | 1 µM | 9 µM | 1 (active) | 0 (inactive) | 1 (active) | 0 (inactive) | 1 (active) | 1 (active) | 1 (active) | 0 (inactive) | 0 (inactive) | 0 (inactive) | 1 (active) | 1 (active) | 1 (active) | 0 (inactive) | 0 (inactive)
CCN(CCO)CCCC(C)Nc1ccnc2cc(Cl)ccc12 (centres undefined) [hydroxychloroquine] | 9 µM | 9 µM | 9 µM | 9 µM | 9 µM | 1 (active) | 0 (inactive) | 1 (active) | 0 (inactive) | 1 (active) | 0 (inactive) | 0 (inactive) | 1 (active) | 0 (inactive) | 1 (active) | 1 (active) | 1 (active) | 1 (active) | 0 (inactive) | 1 (active)
CC(=O)Nc1ccc(NC(=S)NC(=O)c2ccc(C(C)(C)C)cc2)cc1 [Tenovin-1] | 1 µM | 1 µM | 1 µM | ≤ 0.3 µM | 9 µM | 1 (active) | 0 (inactive) | 1 (active) | 0 (inactive) | 1 (active) | 0 (inactive) | 1 (active) | 0 (inactive) | 1 (active) | 1 (active) | 1 (active) | 1 (active) | 1 (active) | 1 (active) | 1 (active)
